From PubChem BioAssay come the findings set out here.

The nature of test [1]: antimalarial activity against Dd2 strain (AID 2302;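 active = growth inhibition above 50% at the single 2 µM test dose, taken to imply half-maximal potency below 2 µM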;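 also: 0% = DMSO untreated growth and 100% = chloroquine plus artemisinin killed control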). The note with it: P. falciparum Dd2 in RBCs, LDH growth readout, 72 h; at 2 µM; stronger effect = higher value.
Test [2] in a line: HepG2 cytotoxicity, primary screen, cytotoxicity control for P. falciparum antimalarial project, cell-based, ATP luminescence (AID 2303;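 active = inhibition above 50%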;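 also: 0% = DMSO wells and 100% = digitonin-killed cells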). The note with it: HepG2 viability, 24-48 h, at 10 µM, stronger effect = higher value.
Test [3] concerns the target L-lactate dehydrogenase (Plasmodium falciparum (isolate CDC / Honduras)) (UniProt Q27743). Briefly: PfLDH activity inhibition – cell lysate, 3D7 strain, counter-screen for P. falciparum growth inhibition project (AID 2304).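 Also: 0% = vehicle and 100% = reference inhibitor.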 The note with it: P. falciparum 3D7 crude extract, LDH APAD/NBT absorbance; at 2 µM; stronger effect = higher value.
The nature of test [4]: inhibition of 3D7 malaria parasite growth – strain 3D7 (AID 2306).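 Also: 0% = DMSO wells and 100% = chloroquine plus artemisinin control wells.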 The note with it: P. falciparum 3D7 erythrocytic growth, LDH absorbance, 72 h; at 2 µM; stronger effect = higher value.
The target in test [5] is Calcium-dependent protein kinase 1 (Plasmodium falciparum (isolate 3D7)) (UniProt P62344). Briefly: PfCDPK1 kinase inhibitors, biochemical, TCAMS library (AID 1159585; cut-off not given, nearly all actives have IC50 up to about 0.98 µM;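 also: inhibitors leave more ATP so luminescence rises with inhibition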). The note with it: recombinant PfCDPK1, Kinase-Glo ATP depletion luminescence. In general terms: Kinase-Glo measures the ATP left after a reaction by luminescence.
Test [6] has as its target Plasmodium falciparum protein kinase 6 (PK6, PF3D7_1337100) (UniProt Q8IDW1). The test can be described thus: PfPK6 kinase inhibitors, biochemical, TCAMS library (AID 1159586). The note with it: recombinant PfPK6, Kinase-Glo ATP depletion luminescence.
Test [7] addresses Protein kinase 7 (PK7), Plasmodium falciparum 3D7 (PF3D7_0213400) (UniProt Q7YTF7). Briefly: inhibition of Plasmodium PK7 catalytic activity – biochemical, TCAMS antimalarial set, Kinase-Glo luminescence (AID 1159587). The note with it: recombinant PfPK7, Kinase-Glo ATP depletion luminescence.
Test [8] deals with Calcium-dependent protein kinase 4 (Plasmodium falciparum (isolate 3D7)) (UniProt Q8IBS5). Briefly: PfCDPK4 kinase inhibitors, biochemical, TCAMS library (AID 1159588; cut-off not given, nearly all actives have IC50 up to about 0.91 µM). The note with it: recombinant PfCDPK4, Kinase-Glo ATP depletion luminescence.

Unmarked numbers belong to inactive results. For some of these results: Results with a measured potency or affinity are listed apart. Activity calls are given as the source filed them. Unless noted, no rule for the calls is given here.

L-lactate dehydrogenase (Plasmodium falciparum (isolate CDC / Honduras)), sequence (Q27743 whole entry, looked up): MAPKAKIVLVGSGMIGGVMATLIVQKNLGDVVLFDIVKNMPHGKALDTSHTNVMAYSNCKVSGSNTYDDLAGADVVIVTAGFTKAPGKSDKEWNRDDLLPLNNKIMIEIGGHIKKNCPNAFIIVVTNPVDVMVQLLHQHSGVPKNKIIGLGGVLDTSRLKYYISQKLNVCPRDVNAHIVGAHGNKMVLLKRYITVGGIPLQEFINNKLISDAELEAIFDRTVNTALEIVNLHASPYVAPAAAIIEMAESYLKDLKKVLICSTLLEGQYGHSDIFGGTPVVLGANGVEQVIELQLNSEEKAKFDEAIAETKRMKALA
Calcium-dependent protein kinase 4 (Plasmodium falciparum (isolate 3D7)), sequence (Q8IBS5 whole entry, looked up): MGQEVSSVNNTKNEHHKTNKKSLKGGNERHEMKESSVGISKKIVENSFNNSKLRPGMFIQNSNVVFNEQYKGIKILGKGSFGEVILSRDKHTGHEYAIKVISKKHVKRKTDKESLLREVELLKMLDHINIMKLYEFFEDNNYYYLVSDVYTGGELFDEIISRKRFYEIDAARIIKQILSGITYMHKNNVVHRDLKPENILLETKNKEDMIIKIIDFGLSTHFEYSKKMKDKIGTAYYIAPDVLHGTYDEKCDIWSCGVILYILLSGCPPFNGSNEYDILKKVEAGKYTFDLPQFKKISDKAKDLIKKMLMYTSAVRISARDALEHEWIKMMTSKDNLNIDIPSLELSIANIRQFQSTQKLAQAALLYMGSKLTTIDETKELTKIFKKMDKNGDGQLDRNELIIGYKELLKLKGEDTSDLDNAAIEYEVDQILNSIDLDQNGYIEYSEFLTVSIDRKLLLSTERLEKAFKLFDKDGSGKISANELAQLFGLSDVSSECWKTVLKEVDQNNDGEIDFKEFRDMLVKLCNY
Plasmodium falciparum protein kinase 6 (PK6, PF3D7_1337100), sequence (Q8IDW1 1-305): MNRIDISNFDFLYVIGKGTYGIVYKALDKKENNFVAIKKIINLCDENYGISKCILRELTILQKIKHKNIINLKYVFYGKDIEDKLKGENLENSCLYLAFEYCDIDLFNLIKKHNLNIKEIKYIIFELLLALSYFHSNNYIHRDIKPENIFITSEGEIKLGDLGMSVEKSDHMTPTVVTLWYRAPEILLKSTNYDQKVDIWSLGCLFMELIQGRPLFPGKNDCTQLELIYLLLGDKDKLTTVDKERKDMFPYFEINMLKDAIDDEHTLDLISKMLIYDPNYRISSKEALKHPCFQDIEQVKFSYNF
Calcium-dependent protein kinase 1 (Plasmodium falciparum (isolate 3D7)), sequence (P62344 whole entry, looked up): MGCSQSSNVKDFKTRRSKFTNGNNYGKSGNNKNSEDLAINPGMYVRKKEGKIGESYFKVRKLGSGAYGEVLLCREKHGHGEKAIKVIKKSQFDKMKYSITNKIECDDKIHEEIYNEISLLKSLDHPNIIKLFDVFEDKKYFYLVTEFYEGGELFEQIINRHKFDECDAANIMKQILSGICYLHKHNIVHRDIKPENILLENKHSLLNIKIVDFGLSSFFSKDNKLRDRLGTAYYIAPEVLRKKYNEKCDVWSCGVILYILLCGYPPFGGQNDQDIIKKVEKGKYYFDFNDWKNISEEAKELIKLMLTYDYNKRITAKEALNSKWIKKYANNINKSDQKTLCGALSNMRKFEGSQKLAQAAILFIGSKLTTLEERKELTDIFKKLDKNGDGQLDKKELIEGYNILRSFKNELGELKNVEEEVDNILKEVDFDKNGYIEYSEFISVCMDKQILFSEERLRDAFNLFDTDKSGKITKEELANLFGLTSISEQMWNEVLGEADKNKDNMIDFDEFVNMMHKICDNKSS
Protein kinase 7 (PK7), Plasmodium falciparum 3D7 (PF3D7_0213400), sequence (Q7YTF7 1-343): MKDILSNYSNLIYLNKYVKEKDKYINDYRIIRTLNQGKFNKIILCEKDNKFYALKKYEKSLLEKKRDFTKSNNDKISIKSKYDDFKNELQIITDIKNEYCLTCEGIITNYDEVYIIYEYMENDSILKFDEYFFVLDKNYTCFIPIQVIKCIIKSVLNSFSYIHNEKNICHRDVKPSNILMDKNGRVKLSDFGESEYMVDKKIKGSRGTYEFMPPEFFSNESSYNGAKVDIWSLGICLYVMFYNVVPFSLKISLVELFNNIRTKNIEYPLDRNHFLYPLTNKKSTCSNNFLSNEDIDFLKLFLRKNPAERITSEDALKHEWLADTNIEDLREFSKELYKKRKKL

Consider `Nc1c(Cl)cc(C(O)CNCCCCCOCCc2ccc3ccccc3n2)cc1Cl` (stereo not given), for which the growth inhibition was 97% (active) in test [1] and 98% (active) in test [4]. Further, the inhibition (as a rule, the relative decrease from the control value, in per cent) is 9% in test [2] and -1% in test [3]. Moreover, the outcome in test [5], in test [6], in test [7] and in test [8] was inactive.
With `OCC1CCN(Cc2ccc(-c3ccc(-c4nc5ccccc5[nH]4)cc3)cc2)CC1`, the growth inhibition in test [1] was 84% (active); in test [4] it was 100% (active). Besides, the results for the inhibition in test [2] and in test [3] were 37% and 1%, respectively. Moreover, the outcome in test [5], in test [6], in test [7] and in test [8] was inactive.
Take `CCN1CCN(c2cc(C)c3cc(NC(=O)C=Cc4cccc(OC)c4OC)ccc3n2)CC1`: the growth inhibition in test [1] is 38%; in test [4], 99% (active). Also, the inhibition in test [2] was 18%; in test [3] it was -3%. The result in test [5], in test [6], in test [7] and in test [8] was inactive.
As to `CCNc1cc(C(=O)N[C@@H](Cc2ccccc2)[C@H](O)CN[C@H](C)c2ccccc2)cc(N2CCCC2=O)c1`, the growth inhibition is 99% (active) in test [1] and 97% (active) in test [4]. Moreover, the inhibition was -1% in test [2] and 6% in test [3]. The result in test [5], in test [6], in test [7] and in test [8] was inactive.
Regarding `CCC(CC)N1C(=O)C(c2ccccc2)(c2ccccc2)N=C1N`, the growth inhibition is 61% (active) in test [1] and 96% (active) in test [4]. Moreover, the inhibition in test [2] was 14%; in test [3] it was -7%. The outcome in test [5], in test [6], in test [7] and in test [8] was inactive.
For the compound `c1cncc(CNc2ncc(-c3ccsc3)c(-c3nccs3)n2)c1`, the growth inhibition in test [1] is 63% (active); in test [4] it was 81% (active). For the same compound, the inhibition in test [2] was -6%; in test [3], 2%. Also, the result in test [5], in test [6], in test [7] and in test [8] was inactive.
Take `COc1cc(F)c2ncc(Cl)c(CCN3CCC(NCc4ccc5c(n4)NC(=O)CO5)CC3)c2c1`: the growth inhibition is 19% in test [1] and 89% (active) in test [4]. The inhibition is 20% in test [2] and -1% in test [3]. The result in test [5], in test [6], in test [7] and in test [8] was inactive.
With `COc1c(OC)c(OC)c2ccccc2c1CCNCCCCNCCc1c(OC)c(OC)c(OC)c2ccccc12`, the values for the growth inhibition in test [1] and in test [4] were 72% (active) and 99% (active), respectively. Besides, the inhibition is 100% (active) in test [2] and -3% in test [3]. Moreover, the result in test [5], in test [6], in test [7] and in test [8] was inactive.
`CC(=O)c1ccc2cc(C(=O)NC3CCC(CCN4CCc5ccc(-c6noc(C)n6)cc5CC4)CC3)[nH]c2c1` (stereo not given): the growth inhibition in test [1] was 45%; in test [4], 81% (active). For the same compound, the inhibition was 28% in test [2] and 0% in test [3]. The result in test [5], in test [6], in test [7] and in test [8] was inactive.
Regarding `N#Cc1cccc(Nc2nccc(NCC(O)c3ccc(C(F)(F)F)cc3)n2)c1` (stereo not given), the growth inhibition is 98% (active) in test [1] and 102% (active) in test [4]. Further, the inhibition is 23% in test [2] and 4% in test [3]. Besides, the outcome in test [5], in test [6], in test [7] and in test [8] was inactive.
`CN(C)c1ccc(CN2CCC(NC(=O)c3ccc(-c4ccc(N(C)C)cc4)s3)CC2)cc1`: the growth inhibition in test [1] was 21%; in test [4] it was 93% (active). For the same compound, the inhibition was 24% in test [2] and -2% in test [3]. The result in test [5], in test [6], in test [7] and in test [8] was inactive.
Regarding `Cc1cccc(N2CCN(C3CCC(NC(=O)c4cc5ccccc5[nH]4)CC3)CC2)c1C` (stereo not given), the growth inhibition was 21% in test [1] and 101% (active) in test [4]. Also, the results for the inhibition in test [2] and in test [3] were 49% and -4%, respectively. Further, the outcome in test [5], in test [6], in test [7] and in test [8] was inactive.
With `COc1cc(C(=O)NC2CCc3ccccc32)cc(Cl)c1OC` (stereo not given), the growth inhibition in test [1] is 60% (active); in test [4] it was 85% (active). Further, the inhibition is 12% in test [2] and -4% in test [3]. The result in test [5], in test [6], in test [7] and in test [8] was inactive.
As for `NC(=O)CNC(=O)CCCN=C(N)N`, the results for the growth inhibition in test [1] and in test [4] were -2% and 101% (active), respectively. In addition, the inhibition in test [2] was 20%; in test [3], 5%. Moreover, the outcome in test [5], in test [6], in test [7] and in test [8] was inactive.
In the case of `C=CCOC(=O)N1CCC(CNCc2ccc(-c3ccc(-c4nc5ccccc5[nH]4)s3)cc2)C1` (stereo not given), the growth inhibition was 76% (active) in test [1] and 101% (active) in test [4]. Moreover, the figures for the inhibition in test [2] and in test [3] were 29% and -2%, respectively. For the same compound, the result in test [5], in test [6], in test [7] and in test [8] was inactive.
Regarding `CN1CCN(CCCN(Cc2csc(-c3ccc(CNCc4ccccc4)cc3)n2)S(=O)(=O)c2ccccc2)CC1`, the results for the growth inhibition in test [1] and in test [4] were 78% (active) and 99% (active), respectively. The inhibition in test [2] was 17%; in test [3], 7%. Moreover, the result in test [5], in test [6], in test [7] and in test [8] was inactive.
In the case of `O=C1NC(C(=O)Nc2ccccc2)C(c2ccccc2)S1` (stereo not given), the growth inhibition in test [1] was 99% (active); in test [4], 95% (active). Also, the inhibition in test [2] was -4%; in test [3] it was -1%. Further, the result in test [5], in test [6], in test [7] and in test [8] was inactive.
With `O=S(=O)(NC1CCN(c2ccnc3ccccc23)C1)c1ccc(OC(F)(F)F)cc1` (stereo not given), the growth inhibition in test [1] was -1%; in test [4], 88% (active). For the same compound, the inhibition in test [2] is 34%; in test [3], 5%. For the same compound, the outcome in test [5], in test [6], in test [7] and in test [8] was inactive.
For the compound `c1ccc2[nH]c(-c3ccc(-c4ccc(CN5CCN(c6ccncc6)CC5)cc4)cc3)nc2c1`, the growth inhibition in test [1] is 100% (active); in test [4] it was 101% (active). Moreover, the inhibition was 48% in test [2] and -3% in test [3]. Moreover, the outcome in test [5], in test [6], in test [7] and in test [8] was inactive.
As for `Cc1cccc2[nH]c(-c3ccc(-c4ccc(CNCCNC(=O)c5ccnn5C)cc4)s3)nc12`, the growth inhibition in test [1] was 97% (active); in test [4] it was 101% (active). Also, the inhibition was 20% in test [2] and -1% in test [3]. Besides, the result in test [5], in test [6], in test [7] and in test [8] was inactive.
